Screens (PubChem)
Sampled rows, rich in hits. Any-hit rate of the full collection: about 5.7%.
RORg inh: blocks mouse ROR gamma transcriptional activity; AID 2551; Potency, µM (highest dose often 53.6 µM), most hits filed as inhibitors; Drosophila S2 Gal4-RORgamma UAS-luciferase reporter, 20 h; P51450; actives 5.4% (n = 310,000); further: nearly all actives have a fitted effect of over 60% in size
Target sequence (P51450 whole entry, looked up, the tested form may be a part): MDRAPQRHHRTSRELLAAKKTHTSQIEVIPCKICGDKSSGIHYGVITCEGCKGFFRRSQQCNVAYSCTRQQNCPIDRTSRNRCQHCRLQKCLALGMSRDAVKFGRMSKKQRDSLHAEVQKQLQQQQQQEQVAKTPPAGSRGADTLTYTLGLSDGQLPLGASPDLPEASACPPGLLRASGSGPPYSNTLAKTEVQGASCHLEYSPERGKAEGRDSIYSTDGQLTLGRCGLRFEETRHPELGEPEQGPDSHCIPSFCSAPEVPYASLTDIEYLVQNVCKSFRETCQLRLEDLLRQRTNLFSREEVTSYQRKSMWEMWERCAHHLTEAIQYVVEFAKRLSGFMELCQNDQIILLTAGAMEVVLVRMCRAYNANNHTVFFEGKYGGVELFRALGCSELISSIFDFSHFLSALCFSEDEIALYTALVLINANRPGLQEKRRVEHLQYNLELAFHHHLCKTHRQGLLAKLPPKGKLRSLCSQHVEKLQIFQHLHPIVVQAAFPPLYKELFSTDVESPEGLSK
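Stably transfected Drosophila Schneider cells are the test system, with ROR gamma fused to Gal4 and luciferase under UAS control; luminescence is read after 20 hr of 700 uM copper sulfate induction at ambient temperature.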
NPSR antag: antagonists of human neuropeptide S receptor cAMP signaling. actives 1% (n = 220,000). AID 1461. CHO-NPSR cells, cAMP TR-FRET, antagonist mode. Q6W5P4. Potency, µM (top dose mostly 38.3 µM), actives largely listed as inhibitors; further: nearly all actives have a fitted effect of over 50% in size
B2AR arrestin: agonists driving beta-arrestin recruitment to human beta2-adrenergic receptor; P07550; beta-arrestin recruitment to beta2AR, cell-based reporter; Potency, µM (highest dose often 46.1 µM), most hits filed as activators; actives 0.02% (n = 330,000); AID 492947; further: nearly all actives have a fitted effect of over 65% in size
Gal4-VP16 FLuc: Gal4-VP16 reporter inhibition counter-screen. Drosophila S2 Gal4-VP16 UAS-luciferase, luminescence, 20 h. Potency, µM (doses to about 53.6 µM), usual class: inhibitors. actives 3.5% (n = 310,000). AID 2546;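 further: Gal4-VP16 expression switched on by copper sulfate through the metallothionein promoter; nearly all actives have a fitted effect of over 50% in size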
A number is an active result; - = inactive; ? = inconclusive; . = not tested or not shown; [ ] = dose if it differs, or a comment. The call rests on the fitted dose curve; in most records, active means well fitted curve in the direction sought with a large enough effect; inconclusive means small, poorly fitted or top-dose-only effect, or another doubt; inactive means no such curve, though single readings can be large; an effect the other way counts as inactive or inconclusive.

SMILES	RORg inh	NPSR antag	B2AR arrestin	Gal4-VP16 FLuc
Fc1ccc2nc(Nc3nc4cc5c(cc4s3)OCO5)sc2c1	8.9µM	-	-	?
Cc1oc(C(C)(C)C)cc1C(=O)Nc1ccc(C(=O)O)cc1	?	-	-	-
COc1ccc2c(c1)OC1(O)COc3cc(OC)c(OC)cc3C1=C2 (stereo unspecified)	-	.	.	-
CC1CC(C)CN(CCCNC(=O)Cn2cccc2C(=O)c2ccccc2)C1 (stereo unspecified)	-	.	-	-
C=CCN(CC=C)c1cnn(-c2nc3ccccc3[nH]2)c(=O)c1Cl	-	-	-	-
Cc1ccc(C(=O)NCCc2cccs2)cc1	?	-	-	5.6µM
CCCCNC(=O)NC1(C(F)(F)F)Oc2ccccc2O1	-	-	-	-
CCc1ccccc1NC(=O)CCCSc1nc2ccccc2s1	?	-	-	?
Cc1ccc(-c2cc(C(=O)n3cnc4ccccc43)c3ccccc3n2)cc1C	10µM	-	-	12.6µM
Cc1cc(C(=O)Nc2cccc(C(=O)O)c2)oc1C	6.3µM	-	-	?
Cc1ccc(C(=O)NNC(=O)CCCN2C(=O)/C(=C/c3ccccc3Cl)SC2=S)cc1	2.82µM	-	-	3.16µM
COCc1cc(C)nc(N/N=C/c2ccc(Cl)c(Cl)c2)c1C#N	-	-	-	-
Cc1nc2cc(NC(=O)Nc3nccs3)ccc2n1C	?	-	-	10µM
CCc1ccc(C(=O)Nc2nc(C)cs2)s1	7.1µM	.	-	11µM
c1ccc(-c2nc3ccccc3[nH]2)nc1	5.6µM	-	-	6.3µM
CCc1ccccc1NC(=S)N(CCN1CCCCC1)Cc1ccco1	11µM	-	-	-
O=C(Nc1ccc(S(=O)(=O)N2CCN(Cc3ccccc3)CC2)cc1)c1cnccn1	-	-	-	-
C=CCN(CC=C)S(=O)(=O)c1ccc(NC(=S)NC(=O)C2CC2)cc1	11µM	.	-	?
Cc1cccc(CC2S/C(=N/N=C/c3ccco3)NC2=O)c1 (stereo unspecified)	0.89µM	-	-	5.6µM
CC(/C=C1\SC(=S)N(CCC(=O)Nc2ccc(O)cc2)C1=O)=C\c1ccccc1	14.1µM	.	-	14.1µM
O=C(Cc1cccs1)NNC(=S)NC(=O)c1ccccc1	7.94µM	-	-	10µM
O=c1c2c(-c3ccccc3)csc2ncn1/N=C/c1ccc(O)c([N+](=O)[O-])c1	-	-	-	-
CCOc1ccc2nc(SCC(=O)c3ccccc3)sc2c1	?	-	-	?
COc1cc(/C=N\NC(=O)c2ccc(-c3ccccc3)cc2)cc(OC)c1O	?	.	-	?
COc1cccc(CS(=O)(=O)c2nnnn2-c2ccc(F)cc2Br)c1	-	.	.	-
SMILES	RORg inh	NPSR antag	B2AR arrestin	Gal4-VP16 FLuc
CCOC(=O)/C(=C/c1c(C)n(C)c2ccc([N+](=O)[O-])cc12)C(C)=O	12.6µM	-	-	?
Cc1nc(NC(=O)c2ccc(Cl)cc2)nc2cc3c(cc12)OCO3	-	-	-	-
Cc1ccc(Cl)cc1N1CCN(C(=O)Cn2ccc3ccccc3c2=O)CC1	-	-	-	-
COc1ccc(C(=O)Nc2nc3ccc(S(C)(=O)=O)cc3s2)cc1	-	?	-	-
CCCCC1=CC2=C(c3ccco3)C(=O)C(C)(OC(=O)c3ccc(OC)cc3)C(=O)C2=CN1CC(C)C (stereo unspecified)	-	10µM	-	-
O=S(=O)(N/N=C1\CCCc2ccccc21)c1ccccc1	.	.	-	.
Cc1ccc(/C=C2\SC(=S)N(CCCC(=O)NC3CCCC3)C2=O)cc1	1.58µM	.	-	?
COc1ccc(OCCNC(=S)Nc2cccc3ccccc23)cc1	2.8µM	-	-	6.3µM
